Source: PubChem BioAssay (NCATS)
Records with an inconclusive call do not appear. The source made the active and inactive calls. Calls follow the shape of the dose curve; as a rule, active = well fitted cell-killing curve with a large enough effect; inconclusive = small, poorly fitted or top-dose-only effect, or effect the other way; inactive = flat fitted curve, though single readings scatter.

Columns and labels:
Assay in all cases: Primary qHTS to identify gynecologic anti-cancer compounds using libraries of approved drugs and bioactive compounds (AID 1345084); also: nearly all actives have a fitted effect of over 55% in size
CAOV3 = conditions: Gynecologic cancer cell panel viability, ATPlite luminescence, 48 h; series mostly up to 57.5 µM
Outline: (§1)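 Cytotoxicity screen measuring ATP content by luciferase luminescence. Each compound is applied at five concentrations for 48 h at 37 C with 5% CO2.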

CASKI = conditions: Gynecologic cancer cell panel viability, ATPlite luminescence, 48 h; series mostly up to 57.5 µM
Outline: as §1

Es-2 = conditions: Gynecologic cancer cell panel viability, ATPlite luminescence, 48 h; series mostly up to 57.5 µM
Outline: as §1

HeLa = conditions: Gynecologic cancer cell panel viability, ATPlite luminescence, 48 h; series mostly up to 57.5 µM
Outline: as §1

Hek293T = conditions: Gynecologic cancer cell panel viability, ATPlite luminescence, 48 h, control line for the selectivity index; series mostly up to 57.5 µM
Outline: as §1

JEG-3 = conditions: Gynecologic cancer cell panel viability, ATPlite luminescence, 48 h; series mostly up to 57.5 µM
Outline: as §1

OV90 = conditions: Gynecologic cancer cell panel viability, ATPlite luminescence, 48 h; series mostly up to 57.5 µM
Outline: as §1

PA-1 = conditions: Gynecologic cancer cell panel viability, ATPlite luminescence, 48 h; series mostly up to 57.5 µM
Outline: as §1

SKOV3 = conditions: Gynecologic cancer cell panel viability, ATPlite luminescence, 48 h; series mostly up to 57.5 µM
Outline: as §1

Tov-21-G = conditions: Gynecologic cancer cell panel viability, ATPlite luminescence, 48 h; series mostly up to 57.5 µM
Outline: as §1

Tov112D = conditions: Gynecologic cancer cell panel viability, ATPlite luminescence, 48 h; series mostly up to 57.5 µM
Outline: as §1

Measured: Potency

CC(C)N(C[C@H]1O[C@@H](n2cnc3c(N)ncnc32)[C@H](O)[C@@H]1O)C1CC(CCc2nc3ccc(C(C)(C)C)cc3[nH]2)C1 (some centres undefined)
inactive: all assays above

CCOc1ccc(C(Nc2ccccn2)c2ccc3ccc(C)nc3c2O)cc1C (centres undefined)
inactive: all assays above

COc1cc(/C=C/C(=O)OC2CC(OC(C)=O)C(OC(C)=O)C3C2CCC2C(=O)OC(c4ccoc4)CC23C)ccc1O[C@@H]1O[C@H](CO)[C@@H](O)[C@H](O)[C@H]1O (some centres undefined)
inactive: all assays above

C[C@@H]1CC[C@]2(C)C(C[C@@H](O)[C@H](O)[C@]23CO3)[C@@]1(C)CCc1ccoc1 (some centres undefined)
inactive: all assays above

CC(=O)OC[C@]12[C@H](OC(C)=O)C(=O)[C@@H]3[C@@H](OC(C)=O)[C@@]14O[C@@]3(C)COC(=O)c1cccnc1[C@@H](C)[C@H](C)C(=O)O[C@@H]([C@H](OC(C)=O)[C@@H]2OC(C)=O)[C@]4(C)O
inactive: all assays above

CC(=O)NC(C(=O)OC1CCC(C)(C)C2CC=C3C(=O)OCC3(O)C12C)C(C)C (centres undefined)
inactive: all assays above

CC(=O)c1c(O)cc2cccc3c2c1CC(C)(O)O3 (centres undefined)
inactive: all assays above

CCOC(=O)c1c(C)nn(-c2cccc([N+](=O)[O-])c2)c1C
inactive: all assays above

CCC(C)(O)C(O)C(=O)OCc1ccc(O[C@@H]2O[C@H](CO)[C@@H](O)[C@H](O)[C@H]2O)cc1 (some centres undefined)
inactive: all assays above

CC1=C2C3OC(=O)C(C)C3(O)CCC2(C)CCC1=O (centres undefined)
inactive: all assays above

C/C=C1\[C@H](O[C@@H]2O[C@H](CO)[C@@H](O)[C@H](O)[C@H]2O)OC=C(C(=O)OC)[C@H]1CC(=O)OC
inactive: all assays above

CC1(C)CC[C@]2(C(=O)O)CC[C@]3(C)C(=CCC4[C@@]5(C)CC[C@H](O[C@@H]6O[C@H](C(=O)O)[C@@H](O)[C@H](O)[C@H]6O)C(C)(CO)C5CC[C@]43C)C2C1 (some centres undefined)
inactive: all assays above

C=C1C(=O)OC2CC(C)=C(C(C)CCCO[C@@H]3O[C@H](CO)[C@@H](O)[C@H](O)[C@H]3O)C(O)C12 (some centres undefined)
inactive: all assays above

C/C=C/C1=CC2=C(CO1)C(=O)[C@](C)(O)[C@H](OC(=O)c1c(O)cc(OC)c(O)c1C)C2
inactive: all assays above

CC(C)[C@H]1CCC(CO)=C[C@@H]1/C=C(\CO)C(=O)O
inactive: all assays above

OC[C@H]1O[C@@H](Oc2ccc3c(c2)OC[C@H]2c4cc5c(cc4O[C@@H]32)OCO5)[C@H](O)[C@@H](O)[C@@H]1O
inactive: all assays above

NCCCC[C@H](NC(=O)[C@@H]1Cc2ccccc2CN1C(=O)CCC(=O)c1ccccc1)C(=O)NCC(c1ccccc1)c1ccccc1
inactive: all assays above

COc1cc(C[C@H]2COC(=O)[C@@H]2Cc2ccc(O)c(OC)c2)ccc1O
inactive: all assays above

C=C(C(=O)OC)C1CCC2(C)C(O[C@@H]3O[C@H](CO)[C@@H](O)[C@H](O)[C@H]3O)CC(=O)C(C)C2C1O (some centres undefined)
inactive: all assays above

COc1cc(/C=C/C(=O)OC(C)(C)C(OC2OC(CO)C(O)C(O)C2O)C(=O)OCc2ccc(OC3OC(CO)C(O)C(O)C3O)cc2)ccc1O (centres undefined)
not listed: SKOV3
inactive: all other assays above
